This passage reports growth results from PubChem BioAssay (NCI).

Among the test systems are OVCAR-5 ovarian; OVCAR-4 ovarian; SK-OV-3 ovarian; IGROV1 ovarian; OVCAR-3 ovarian; HS 578T breast; NCI/ADR-RES ovarian; T-47D breast; OVCAR-8 ovarian.
Common to all, as to assay: NCI-60 one-dose screen, 48 h (100 = growth as untreated, 0 = no growth, -100 = all killed)
What all share (conditions): 10 µM unless noted

Compounds without any hit were thinned out: in the full panel of roughly 83,000, 20% have a hit.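 96-well plates, one dose, 48 hours. Percent growth reported; active if below 10.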 Unmarked numbers belong to inactive results. Active and inactive are the calls of the source.

Consider `Cc1ccc(C(=O)O)o1`, for which the growth is 105% with OVCAR-5 ovarian; 100% in the test on OVCAR-4 ovarian; 101% in the test on SK-OV-3 ovarian; 102% with IGROV1 ovarian; 103% in the test on OVCAR-3 ovarian; 118% in the test with HS 578T breast. Further, the growth in the test on NCI/ADR-RES ovarian is 101%; with T-47D breast, 102%.

As to `COc1ccc(C(=O)c2cc(F)c(F)c(OC)c2F)cc1OC(=O)CCl`, the growth was 51.1% in the test with OVCAR-8 ovarian; 103% in the test with OVCAR-5 ovarian; 81.7% with OVCAR-4 ovarian; 45.9% in the test on SK-OV-3 ovarian; 43.7% with IGROV1 ovarian; 13.7% in the test with OVCAR-3 ovarian. The growth in the test with HS 578T breast was 65.4%; in the test on NCI/ADR-RES ovarian, 14.3%; with T-47D breast it was 44.1%.

On to `Cc1cccc(NC(=O)c2sc3nc4c(cc3c2N)CN(Cc2ccccc2)CC4)c1C`, for which the growth is 34.3% in the test with OVCAR-8 ovarian; 57.4% with OVCAR-5 ovarian; 61.7% in the test with OVCAR-4 ovarian; 42.2% with SK-OV-3 ovarian; 48.5% in the test on IGROV1 ovarian; -21.3% (active) in the test on OVCAR-3 ovarian. Further, the growth with HS 578T breast is 30.8%; in the test on NCI/ADR-RES ovarian, 20.2%; in the test on T-47D breast, 53%.

Take `Cc1cc(C)c(NC(=O)c2sc3nc4c(cc3c2N)CCCCCC4)c(C)c1`: the growth in the test on OVCAR-8 ovarian is 73.9%; with OVCAR-5 ovarian, 95.3%; in the test on OVCAR-4 ovarian, 73.7%; with SK-OV-3 ovarian, 44.6%; with IGROV1 ovarian, 61.2%; with OVCAR-3 ovarian, 15.8%. Moreover, the results for the growth in the test with HS 578T breast, in the test with NCI/ADR-RES ovarian and in the test with T-47D breast were 47.6%, 48.1% and 44.5%, respectively.

For the compound `CCCCCCCCCCCCCC1=NCC[N+]1(CCO)Cc1ccccc1` (stereo not given), the growth in the test on OVCAR-8 ovarian is -83% (active); in the test on OVCAR-5 ovarian, -15% (active); with OVCAR-4 ovarian it was -28.5% (active); with SK-OV-3 ovarian, 48.8%; in the test with IGROV1 ovarian it was -72.6% (active); in the test with OVCAR-3 ovarian it was -86.9% (active). The growth with HS 578T breast is -36.5% (active); with NCI/ADR-RES ovarian, -60.1% (active); with T-47D breast, -72.8% (active).

For `CCOC(=O)c1ccc(Nc2ncnc3ccc(NC(=O)c4ccccc4)cc23)cc1`, the growth in the test on OVCAR-8 ovarian is 86.7%; in the test on OVCAR-5 ovarian, 96.2%; in the test with OVCAR-4 ovarian, 89.2%; in the test on SK-OV-3 ovarian, 100%; in the test on IGROV1 ovarian it was 103%; in the test with OVCAR-3 ovarian, 94.4%. The growth was -95% (active) in the test with HS 578T breast, 86.8% in the test with NCI/ADR-RES ovarian and 65.6% in the test on T-47D breast.

As for `CCc1c(C(=O)N[C@@H](C(=O)OCc2ccccc2)C(C)O)[nH]c2ccc(Cl)cc12` (stereo not given in full), the growth was 59.2% in the test with OVCAR-8 ovarian; 69.1% in the test with OVCAR-5 ovarian; -46.9% (active) in the test with OVCAR-4 ovarian; 59.3% in the test with SK-OV-3 ovarian; 46.3% with IGROV1 ovarian; 29.4% with OVCAR-3 ovarian. Moreover, the values for the growth in the test on HS 578T breast, in the test with NCI/ADR-RES ovarian and in the test on T-47D breast were 40.6%, 68.2% and 47.5%, respectively.

As to `C=C1C(=O)O[C@H]2[C@H]1CC/C(COC(=O)/C=C/c1cccnc1)=C\CC[C@@]1(C)O[C@@H]21`, the growth is 40.6% in the test with OVCAR-8 ovarian; 59.1% in the test with OVCAR-5 ovarian; 32.4% in the test with OVCAR-4 ovarian; 80.2% with SK-OV-3 ovarian; 36.7% with IGROV1 ovarian; -6.31% (active) in the test on OVCAR-3 ovarian. The growth with HS 578T breast is 62.8%; with NCI/ADR-RES ovarian, 54.5%; in the test on T-47D breast, 23%.

`C=C(C)[C@@H]1CC[C@]2(C(=O)OCCCC[P+](c3ccccc3)(c3ccccc3)c3ccccc3)CC[C@]3(C)[C@H](CC[C@@H]4[C@@]5(C)CC[C@H](OC(=O)C(Cl)Cl)C(C)(C)[C@@H]5CC[C@]43C)[C@@H]12`: the growth was -1.54% (active) with OVCAR-8 ovarian; -1.72% (active) in the test with OVCAR-5 ovarian; -0.103% (active) with OVCAR-4 ovarian; -5.89% (active) in the test on SK-OV-3 ovarian; -23.3% (active) in the test with IGROV1 ovarian; -42.7% (active) in the test with OVCAR-3 ovarian. Moreover, the growth with HS 578T breast is -0.621% (active); in the test with NCI/ADR-RES ovarian it was 52.7%; in the test on T-47D breast, -14.3% (active).

On to `COC(=O)/C=C1\SC(=Nc2ccc(C(F)(F)F)cc2)N(CCc2c[nH]c3ccccc23)C1=O`, for which the growth is -9.92% (active) in the test with OVCAR-8 ovarian; -41.4% (active) in the test with OVCAR-5 ovarian; -33.2% (active) with OVCAR-4 ovarian; 10.4% in the test on SK-OV-3 ovarian; -66.1% (active) with IGROV1 ovarian; -91% (active) in the test with OVCAR-3 ovarian. Further, the growth in the test on HS 578T breast is -2.51% (active); in the test with NCI/ADR-RES ovarian, -12.9% (active); in the test with T-47D breast it was -40.7% (active).

Turning to `CCC1S/C(=N\N=C(/C)c2ccc[nH]2)N(c2ccccc2)C1=O` (stereo not given), the growth in the test with OVCAR-8 ovarian is 90.2%; in the test with OVCAR-5 ovarian, 99.3%; in the test on OVCAR-4 ovarian it was 104%; in the test with SK-OV-3 ovarian, 123%; in the test with IGROV1 ovarian, -48.7% (active); with OVCAR-3 ovarian, 89.7%. The figures for the growth in the test on HS 578T breast, with NCI/ADR-RES ovarian and in the test with T-47D breast were 124%, 85.2% and 122%, respectively.

With `O=C1Nc2ccc(Cl)cc2/C1=N/c1nc(-c2ccc(Cl)cc2)cs1`, the growth in the test with OVCAR-8 ovarian was 3.67% (active); in the test on OVCAR-5 ovarian, 26.2%; with OVCAR-4 ovarian, 34.9%; in the test on SK-OV-3 ovarian it was 1.76% (active); in the test on IGROV1 ovarian it was 16.6%; with OVCAR-3 ovarian, -13.6% (active). For the same compound, the growth in the test with HS 578T breast was 13.7%; in the test with NCI/ADR-RES ovarian it was 57.7%; in the test with T-47D breast it was -3.94% (active).

For the compound `CCOC(=O)c1c(C)nc2c(c1N)/C(=C/c1ccc[nH]1)C(=O)N2Cc1ccc(C(F)(F)F)cc1`, the growth was 28.5% with OVCAR-8 ovarian; 74.5% in the test on OVCAR-5 ovarian; 12.6% in the test on OVCAR-4 ovarian; 21.9% in the test with SK-OV-3 ovarian; 54.7% in the test with IGROV1 ovarian; 47.7% with OVCAR-3 ovarian. Also, the growth is 38% with HS 578T breast, 49.7% in the test with NCI/ADR-RES ovarian and 24.8% in the test on T-47D breast.

As to `COc1cc(NC(=O)Nc2cnc(Nc3ccc(N4CCOCC4)cc3)nc2Oc2ccc(F)cc2)cc(OC)c1`, the growth in the test on OVCAR-8 ovarian was 73.4%; in the test on OVCAR-5 ovarian it was 113%; in the test on OVCAR-4 ovarian, 60%; with SK-OV-3 ovarian it was 102%; in the test on IGROV1 ovarian, 94.2%; with OVCAR-3 ovarian, 97.8%. Besides, the growth was 85.7% in the test on HS 578T breast, 95.4% in the test on NCI/ADR-RES ovarian and 53.5% in the test on T-47D breast.

On to `C#Cc1ccccc1NC(=O)c1sc2nc3c(cc2c1N)CCCCC3`, for which the growth in the test on OVCAR-8 ovarian was 100%; in the test with OVCAR-5 ovarian, 105%; in the test on OVCAR-4 ovarian it was 103%; in the test on SK-OV-3 ovarian, 100%; in the test with IGROV1 ovarian, 103%; in the test with OVCAR-3 ovarian, 105%. Further, the results for the growth with HS 578T breast, in the test on NCI/ADR-RES ovarian and with T-47D breast were 99.6%, 105% and 95%, respectively.

On to `COc1ccc(-c2cc(C(=O)N3N=C(c4ccc(N)cc4)CC3c3ccc(OC)cc3)c3cc(OC)ccc3n2)cc1` (stereo not given), for which the growth was 22.1% with OVCAR-8 ovarian; 103% in the test with OVCAR-5 ovarian; 71.9% with OVCAR-4 ovarian; 78.3% in the test on SK-OV-3 ovarian; 50.8% with IGROV1 ovarian; 22% in the test with OVCAR-3 ovarian. Also, the growth in the test on HS 578T breast is 45.9%; in the test with NCI/ADR-RES ovarian, -8.76% (active); in the test with T-47D breast it was 43.4%.

As for `Cc1c(Cl)cccc1NC(=O)c1sc2nc3c(cc2c1N)CN(Cc1ccccc1)CC3`, the growth is 64.2% in the test with OVCAR-8 ovarian; 75.1% in the test on OVCAR-5 ovarian; 62.4% in the test with OVCAR-4 ovarian; 44.2% in the test on SK-OV-3 ovarian; 52.2% in the test on IGROV1 ovarian; 0.716% (active) in the test on OVCAR-3 ovarian. The values for the growth with HS 578T breast, with NCI/ADR-RES ovarian and in the test with T-47D breast were 28.6%, 41.4% and 56.8%, respectively.

As for `Cc1cccc2nc3c(n12)C(=O)C(=O)c1ccccc1-3`, the growth in the test on OVCAR-8 ovarian is 46.9%; in the test with OVCAR-5 ovarian it was 104%; with OVCAR-4 ovarian it was 83.1%; in the test with SK-OV-3 ovarian it was 79.5%; with IGROV1 ovarian, 44.7%; in the test on OVCAR-3 ovarian, 54%. The values for the growth with HS 578T breast, in the test with NCI/ADR-RES ovarian and with T-47D breast were 75.2%, 50.3% and 62.5%, respectively.

As for `COC(=O)/C=C1\SC(=Nc2cccc(Cl)c2)N(CCc2c[nH]c3ccccc23)C1=O`, the growth in the test with OVCAR-8 ovarian was 51.4%; in the test with OVCAR-5 ovarian, 73.6%; in the test on OVCAR-4 ovarian, 62%; in the test with SK-OV-3 ovarian, 83.8%; with IGROV1 ovarian it was 53.7%; in the test with OVCAR-3 ovarian, 33.3%. Besides, the growth was 67.4% with HS 578T breast, 52.4% in the test on NCI/ADR-RES ovarian and 11.9% in the test on T-47D breast.

In the case of `Nc1n[nH]c2cccc(C#Cc3cccc(NC(=O)c4cc(N5CCOCC5)cc(C(F)(F)F)c4)c3)c12`, the growth in the test with OVCAR-8 ovarian was 45.5%; in the test with OVCAR-5 ovarian, 42.4%; with OVCAR-4 ovarian, 51.5%; with SK-OV-3 ovarian, 35.1%; with IGROV1 ovarian, 9.97% (active); with OVCAR-3 ovarian, 67.3%. Further, the growth was 40.5% with HS 578T breast, 47% with NCI/ADR-RES ovarian and 28.3% in the test on T-47D breast.

As to `O=c1[nH]c2ccccc2cc1-c1nc2ccncc2[nH]1`, the growth is 88.7% in the test on OVCAR-8 ovarian; 112% in the test on OVCAR-5 ovarian; 85.5% with OVCAR-4 ovarian; 90.5% in the test on SK-OV-3 ovarian; 84.2% with IGROV1 ovarian; 90.9% in the test with OVCAR-3 ovarian. Moreover, the growth in the test on HS 578T breast is 76.1%; in the test with NCI/ADR-RES ovarian, 108%; with T-47D breast, 77.8%.

Turning to `OCCNc1nc(NCCO)nc(Nc2ccc(C3=NN(c4ccc(Cl)cc4)C(c4ccc(Cl)cc4)C3)cc2)n1` (stereo not given), the growth was 110% with OVCAR-5 ovarian; 65.6% with OVCAR-4 ovarian; 84.1% with SK-OV-3 ovarian; 78.9% with IGROV1 ovarian; 40.7% with OVCAR-3 ovarian; 62% with HS 578T breast. The values for the growth in the test on NCI/ADR-RES ovarian and in the test with T-47D breast were 73.8% and 55.8%, respectively.

As for `COc1cccc(C(=O)OCCn2nc3c4c(cccc42)C(=O)c2ccccc2-3)c1O`, the growth in the test with OVCAR-8 ovarian was 56.7%; with OVCAR-5 ovarian, 69.3%; with OVCAR-4 ovarian it was 59.8%; in the test on SK-OV-3 ovarian, 120%; in the test with IGROV1 ovarian it was 44.9%; in the test with OVCAR-3 ovarian, 3.88% (active). The growth in the test with HS 578T breast was 20.1%; in the test on NCI/ADR-RES ovarian, 22.5%; in the test with T-47D breast, 40.8%.
